# Several values for one entry are separate records, joined by “and”; a condition that tells them apart may be missing. Equal values may be shown once. Activity calls are given as the source filed them.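 How the source made its calls, unless noted: active means compounds whose cell count with miR-34 switched on is under 0.7 times the count with it off; inactive means the rest.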
# Experiments:
# [1] = compounds altering circadian rhythm period length – cell-based, LOPAC library, luminescence reporter (AID 2774; call rule not given here;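 further: values are relative to mean of DMSO wells on each plate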); conditions: circadian reporter cells, at 7 µM, actives lie on both sides
# [2] = test system: Hepatitis C virus NS3 helicase; assay: blockers of NS3h binding to ssDNA – biochemical, fluorescence polarization, LOPAC1280 library, primary screen (AID 687035; in the data active means inhibition above about 37%); conditions: Purified HCV NS3 helicase, Cy5-dT15 ssDNA binding fluorescence polarization; stronger effect = higher value; concentration not given here
# [3] = Wnt pathway potentiators raising nuclear beta-catenin – imaging, WNT3A-conditioned medium, mouse C2C12, NPC library, primary screen (AID 1117326; in the data active means nuclear beta-catenin stimulation mostly above about 4.2%, no sharp cut-off; inactive means mostly below about 10%); conditions: stronger effect = higher value
# [4] = stimulators of insulin release from INS-1E, primary screen, cell-based, 5 mM glucose, NPC library (AID 1117329;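 active means compound raises insulin release from rat beta cells at 5 mM glucose, no numeric limit stated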); conditions: rat INS-1E insulin secretion, at 10 µM, stronger effect = higher value
# [5] = growth inhibition of GSK3B-pretreated HCT116 cells – cell-based, CellTiter-Glo, 0.2 to 20 µM (AID 1117336;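 active means compounds lowering colon cancer cell viability after pretreatment blocking the GSK3B kinase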); conditions: HCT116 viability after GSK3B inhibitor, at 20 µM, stronger effect = higher value
# [6] = inhibition of endothelial tube formation, primary screen, imaging, VEGF stimulated, CD31 staining, tube area, NPC library (AID 1117340;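 active means compound that reduces growth-factor-driven endothelial tube area in a mixed cell culture, no cutoff stated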); conditions: VEGF-stimulated ADSC/ECFC co-culture, at 10 µM, stronger effect = higher value
# [7] = GLP1 release stimulators, primary, NCI-H716, NPC library (AID 1117341;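 active means compound raises GLP1 secretion from the human gut endocrine cells, with no numeric limit stated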); conditions: NCI-H716 cells, at 10 µM, stronger effect = higher value
# [8] = HCT116 colon cancer cell growth inhibition, primary screen, CellTiter-Glo luminescence, NPC library (AID 1117342;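 active means compounds that lower survival of HCT116 colon cancer cells in the luminescence readout, no numeric limit stated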); conditions: at 20 µM (top of the series)
# [9] = reduced SW480 viability measured with CellTiter-Glo, NPC library, primary (AID 1117343;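 active means compounds that lower viability of the colon cancer cells in the luminescence readout, with no numeric limit stated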); conditions: CellTiter-Glo luminescence; at 20 µM (top of the series)
# [10] = NPC library primary testing for decreased DLD-1 cell viability via CellTiter-Glo (AID 1117346;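 active means compounds that lower survival of DLD-1 colon cancer cells in the luminescence readout, no cutoff given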); conditions: DLD-1 viability, CellTiter-Glo luminescence; at 20 µM (top of the series)
# [11] = test system: Aerobactin synthetase IucA (Klebsiella pneumoniae, hypervirulent); assay: biochemical IucA inhibition screen of LOPAC library by absorbance (AID 1346212; call rule not given here;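 further: 100% = no compound wells and 0% = no enzyme wells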); conditions: IucA enzyme assay, absorbance (OD) readout; stronger effect = lower value;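 tested at 8 µM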
# [12] = viability loss with induced miR-34 in A549 – imaging, A549 dox-inducible miR-34, nuclei and caspase counts, primary screen (AID 1347080); conditions: A549 miR-34 inducible, Hoechst nuclei count, 48 h
# [13] = galactose survival enhancers in mitochondrial complex I cybrids – cell-based, galactose medium, ATP luminescence, primary screen (AID 1645843;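 active means z-score of at least 1.8 in each of two replicates, scored against plate mean and spread of sample wells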;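 further: positive z means more ATP and so rescue of galactose-driven cybrid death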); conditions: complex I mutant cybrid cells, 72 h, stronger effect = higher value
# [14] = P. berghei load reduction in hepatocytes – cell-based, HepG2, luciferase luminescence, HepG2 viability, primary screen (AID 624349; in the data active means parasite load remaining mostly below about 12%, no sharp cut-off; inactive means mostly above about 10%;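 further: 100% = mean of DMSO negative control wells on the same plate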); conditions: P. berghei liver stage in HepG2, luciferase luminescence, concentration not given here; parasite load remaining: stronger effect = lower value; viability: measured here: HepG2 viability without parasites
# [15] = MELAS cybrid and Rieske KO viability enhancers – cell-based, MELAS cybrids, Rieske KO mouse fibroblasts, CellTiter-Glo, primary screen (AID 1508586;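 active means mean z-score across replicates of 1.96 or higher in either the MELAS or the Rieske mutant cell line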;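 further: z relative to plate mean and SD of compound and empty wells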); conditions: low glucose
# [16] = EMT-state selective cytotoxicity in co-culture – imaging, PC-3E GFP, TEM4-18 mCherry, primary screen (AID 1345086;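 active means compounds killing one labelled cell type while sparing the other, by normalised counts and ratio limits, not self-fluorescent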;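 on all read-outs here: cells exposed to compound for 72 h before imaging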;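 on red/green cell ratio (normalised): normalised mesenchymal count divided by normalised epithelial count so high means epithelial killing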); conditions: PC-3E GFP / TEM4-18 mCherry co-culture, imaging cell counts, at 1 µM; for red/green cell ratio (normalised): actives lie on both sides
# [17] = target: NAD(+) hydrolase SARM1 (Homo sapiens) (UniProt Q6SZW1); assay: blocking NAD cleavage by SARM1 SAM-TIR – cell lysate, NAD-Glo luminescence (AID 1508614;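 active means compound whose remaining NAD level is above about 45 nM, limit read from the data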); conditions: SAM-TIR HEK293T lysate NADase, at 1 µM, stronger effect = higher value
# [18] = compounds altering viability of human ES cells (AID 493140; call rule not given here;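 further: cells exposed to compounds for four days before counting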); conditions: human embryonic stem cell survival screen; stronger effect = higher value
# [19] = measured here: relative caspase fold change +Dox/-Dox
# [20] = measured here: total cells with miR-34 induction, stronger effect = lower value
# [21] = measured here: total cells without miR-34 induction
# [22] = MELAS cybrid survival, CellTiter-Glo 48 h, stronger effect = higher value
# [23] = Rieske KO mouse fibroblast survival, CellTiter-Glo 72 h
# [24] = stronger effect = lower value, cell number ratio, induced over uninduced
# [25] = measured here: epithelial PC-3E GFP cell survival
# [26] = measured here: mesenchymal TEM4-18 mCherry cell survival
# NAD(+) hydrolase SARM1 (Homo sapiens), sequence (Q6SZW1 whole entry, looked up): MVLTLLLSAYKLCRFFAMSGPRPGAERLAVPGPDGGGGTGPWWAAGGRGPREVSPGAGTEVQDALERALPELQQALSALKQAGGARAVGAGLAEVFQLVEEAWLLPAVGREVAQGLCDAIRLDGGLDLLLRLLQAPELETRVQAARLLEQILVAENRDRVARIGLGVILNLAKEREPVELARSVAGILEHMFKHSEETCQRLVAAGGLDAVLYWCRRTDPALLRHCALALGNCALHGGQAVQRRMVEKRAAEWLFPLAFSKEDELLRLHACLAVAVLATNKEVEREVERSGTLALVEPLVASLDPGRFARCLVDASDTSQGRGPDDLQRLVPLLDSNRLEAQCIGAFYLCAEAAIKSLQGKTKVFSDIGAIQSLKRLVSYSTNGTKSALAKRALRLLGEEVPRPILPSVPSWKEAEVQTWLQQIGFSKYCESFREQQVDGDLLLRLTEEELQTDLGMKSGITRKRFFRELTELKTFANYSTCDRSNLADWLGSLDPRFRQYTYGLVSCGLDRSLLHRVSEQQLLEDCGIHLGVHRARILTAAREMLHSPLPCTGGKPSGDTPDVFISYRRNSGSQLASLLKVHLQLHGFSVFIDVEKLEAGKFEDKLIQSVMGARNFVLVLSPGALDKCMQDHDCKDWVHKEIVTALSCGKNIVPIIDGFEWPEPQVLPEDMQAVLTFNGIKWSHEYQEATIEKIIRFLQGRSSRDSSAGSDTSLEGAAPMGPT
smiles,measurement,setting,value
Cc1ccc(S(=O)(=O)N[C@@H](CCCCN)C(=O)CCl)cc1,period change,[1],0 h (inactive)
same,inhibition,[2],-3% (inactive)
same,nuclear beta-catenin stimulation,[3]; at 10 µM,2.3% (inactive)
same,nuclear beta-catenin stimulation,"[3]; stimulation, at 2 µM",0%
same,insulin secretion stimulation,[4],0.9% (inactive)
same,viability decrease,[5],-9.5% (inactive)
same,tube area decrease,[6],13% (inactive)
same,GLP1 secretion stimulation,[7],-1.9% (inactive)
same,inhibition of viability,[8],-8.6% (inactive)
same,viability decrease (inhibition),[9],12.5% (inactive)
same,viability decrease (inhibition),[10],-7% (inactive)
same,remaining activity,[11],114% (inactive)
same,fold change,[12]; stronger effect = lower value,0.989 (inactive) and 0.965 (inactive)
same,fold change,[12]; [19],1.42 and 1.58
same,cell count,[12]; [20],9040 and 5750
same,cell count,[12]; [21],9130 and 5960
same,z-score,[13],-0.59 (inactive)
CC(C)NCC(O)c1ccc(N)c(C#N)c1 (centres undefined),parasite load remaining,[14],53.9% (inactive)
same,viability,[14],161%
same,nuclear beta-catenin stimulation,[3]; at 10 µM,-0.6% (inactive)
same,nuclear beta-catenin stimulation,"[3]; stimulation, at 2 µM",-0.3%
same,insulin secretion stimulation,[4],2.6% (inactive)
same,viability decrease,[5],25.9% (inactive)
same,tube area decrease,[6],-6.6% (inactive)
same,GLP1 secretion stimulation,[7],8.5% (inactive)
same,inhibition of viability,[8],12.2% (inactive)
same,viability decrease (inhibition),[9],40% (inactive)
same,viability decrease (inhibition),[10],9.6% (inactive)
same,fold change,[12]; stronger effect = lower value,0.911 (inactive) and 0.954 (inactive) and 0.854 (inactive)
same,fold change,[12]; [19],1.24 and 1.48 and 1.65
same,cell count,[12]; [20],6050 and 9400 and 9430
same,cell count,[12]; [21],6640 and 9850 and 11000
same,z-score,[15]; [22],0.636 (inactive)
same,z-score,[15]; [23],1.18
same,z-score,[13],0.17 (inactive) and 0.505 (inactive)
CC(C)(C)OC(=O)c1ncn2c1[C@@H]1CCCN1C(=O)c1c(Br)cccc1-2,nuclear beta-catenin stimulation,[3]; at 10 µM,4% (inactive)
same,nuclear beta-catenin stimulation,"[3]; stimulation, at 2 µM",2.4%
same,insulin secretion stimulation,[4],-0.65% (inactive)
same,viability decrease,[5],13.7% (inactive)
same,tube area decrease,[6],2% (inactive)
same,GLP1 secretion stimulation,[7],-0.4% (inactive)
same,inhibition of viability,[8],26.5% (inactive)
same,viability decrease (inhibition),[9],-7.5% (inactive)
same,viability decrease (inhibition),[10],7.7% (inactive)
same,fold change,[12]; [24],0.898 (inactive)
same,fold change,[12]; [19],1.56
same,cell count,[12]; [20],6920
same,cell count,[12]; [21],7710
same,z-score,[13],-0.115 (inactive)
c1ccc(C2CC2)c(OCC2=NCCN2)c1,period change,[1],-0.34 h (inactive)
same,parasite load remaining,[14],45.2% (inactive)
same,viability,[14],96.5%
same,inhibition,[2],-4% (inactive)
same,nuclear beta-catenin stimulation,[3]; at 10 µM,1.3% (inactive)
same,nuclear beta-catenin stimulation,"[3]; stimulation, at 2 µM",0.6%
same,insulin secretion stimulation,[4],-0.5% (inactive)
same,viability decrease,[5],-54.5% (inactive)
same,tube area decrease,[6],-3.7% (inactive)
same,GLP1 secretion stimulation,[7],10.4% (inactive)
same,inhibition of viability,[8],5.23% (inactive)
same,viability decrease (inhibition),[9],7% (inactive)
same,viability decrease (inhibition),[10],-2.1% (inactive)
same,remaining activity,[11],98% (inactive)
same,z-score,[15]; [22],-0.68 (inactive)
same,z-score,[15]; [23],-0.25
same,z-score,[13],-0.075 (inactive) and 0.06 (inactive) and 0.195 (inactive)
Nc1nc(N)nc(NC2CC2)n1,nuclear beta-catenin stimulation,[3]; at 10 µM,0.9% (inactive)
same,nuclear beta-catenin stimulation,"[3]; stimulation, at 2 µM",2.8%
same,insulin secretion stimulation,[4],-1.3% (inactive)
same,viability decrease,[5],-16.8% (inactive)
same,tube area decrease,[6],5.4% (inactive)
same,GLP1 secretion stimulation,[7],2.4% (inactive)
same,inhibition of viability,[8],2.07% (inactive)
same,viability decrease (inhibition),[9],-5.7% (inactive)
same,viability decrease (inhibition),[10],-8.2% (inactive)
same,red/green cell ratio (normalised),[16],0.97 (inactive)
same,normalised cell number,[16]; [25],1
same,normalised cell number,[16]; [26],0.96
same,fold change,[12]; stronger effect = lower value,0.94 (inactive) and 0.918 (inactive)
same,fold change,[12]; [19],0.828 and 0.774
same,cell count,[12]; [20],8490 and 8320
same,cell count,[12]; [21],9030 and 9070
same,z-score,[15]; [22],-0.201 (inactive)
same,z-score,[15]; [23],-0.194
same,remaining NAD,[17],10 nM (inactive)
O=C1NCN(c2ccccc2)C12CCN(CC1COc3ccccc3O1)CC2 (centres undefined),period change,[1],0.005 h (inactive)
same,parasite load remaining,[14],34.8% (inactive)
same,viability,[14],103%
same,inhibition,[2],-6% (inactive)
same,nuclear beta-catenin stimulation,[3]; at 10 µM,-0.5% (inactive)
same,nuclear beta-catenin stimulation,"[3]; stimulation, at 2 µM",0.8%
same,insulin secretion stimulation,[4],1.2% (inactive)
same,viability decrease,[5],-65.9% (inactive)
same,tube area decrease,[6],5.4% (inactive)
same,GLP1 secretion stimulation,[7],0.9% (inactive)
same,inhibition of viability,[8],17.3% (inactive)
same,viability decrease (inhibition),[9],28.7% (inactive)
same,viability decrease (inhibition),[10],3.2% (inactive)
same,remaining activity,[11],93.6% (inactive)
same,fold change,[12]; stronger effect = lower value,1.02 (inactive) and 0.89 (inactive) and 0.887 (inactive)
same,fold change,[12]; [19],1.92 and 0.981 and 1.04
same,cell count,[12]; [20],9490 and 8620 and 9600
same,cell count,[12]; [21],9350 and 9690 and 10800
same,z-score,[15]; [22],0.415 (inactive)
same,z-score,[15]; [23],1.51
same,z-score,[13],0.48 (inactive) and 0.105 (inactive) and 0.78 (inactive)
COP(=O)(OC)C(O)C(Cl)(Cl)Cl (centres undefined),survival,[18],17.5 (inactive)
same,parasite load remaining,[14],19.7% (inactive) and 127% (inactive)
same,viability,[14],48.9% and 90.6%
same,nuclear beta-catenin stimulation,[3]; at 10 µM,-1.9% (inactive)
same,nuclear beta-catenin stimulation,"[3]; stimulation, at 2 µM",0.4%
same,insulin secretion stimulation,[4],0.2% (inactive)
same,viability decrease,[5],2.4% (inactive)
same,tube area decrease,[6],5.8% (inactive)
same,GLP1 secretion stimulation,[7],-3.2% (inactive)
same,inhibition of viability,[8],-44.1% (inactive)
same,viability decrease (inhibition),[9],1.6% (inactive)
same,viability decrease (inhibition),[10],-13.3% (inactive)
same,red/green cell ratio (normalised),[16],0.95 (inactive)
same,normalised cell number,[16]; [25],0.96
same,normalised cell number,[16]; [26],0.91
same,fold change,[12]; stronger effect = lower value,0.918 (inactive)
same,fold change,[12]; [19],1.24
same,cell count,[12]; [20],8320
same,cell count,[12]; [21],9070
same,remaining NAD,[17],10 nM (inactive)
O=C(NC(=O)c1c(F)cccc1F)Nc1cc(Cl)c(OC(F)(F)C(F)C(F)(F)F)cc1Cl (centres undefined),nuclear beta-catenin stimulation,[3]; at 10 µM,2.8% (inactive)
same,nuclear beta-catenin stimulation,"[3]; stimulation, at 2 µM",1.2%
same,insulin secretion stimulation,[4],3.3% (inactive)
same,viability decrease,[5],3.9% (inactive)
same,tube area decrease,[6],19.4% (inactive)
same,GLP1 secretion stimulation,[7],2.3% (inactive)
same,inhibition of viability,[8],35% (inactive)
same,viability decrease (inhibition),[9],19.8% (inactive)
same,viability decrease (inhibition),[10],16.2% (inactive)
same,fold change,[12]; stronger effect = lower value,1.06 (inactive)
same,fold change,[12]; [19],0.7
same,cell count,[12]; [20],7240
same,cell count,[12]; [21],6820
same,remaining NAD,[17],10 nM (inactive)
FC(F)(F)c1cccc(C2=CCN(CCc3ccc4ccccc4c3)CC2)c1,nuclear beta-catenin stimulation,[3]; at 10 µM,-0.7% (inactive)
same,nuclear beta-catenin stimulation,"[3]; stimulation, at 2 µM",-1.5%
same,insulin secretion stimulation,[4],0.45% (inactive)
same,viability decrease,[5],40.2% (inactive)
same,tube area decrease,[6],-6.6% (inactive)
same,GLP1 secretion stimulation,[7],3.7% (inactive)
same,inhibition of viability,[8],42.1% (inactive)
same,viability decrease (inhibition),[9],53.5% (active)
same,viability decrease (inhibition),[10],17.3% (inactive)
same,fold change,[12]; [24],0.954 (inactive)
same,fold change,[12]; [19],1.47
same,cell count,[12]; [20],8420
same,cell count,[12]; [21],8830
same,z-score,[13],-0.615 (inactive)

# — PubChem BioAssay
